ssDAF-12 act – S. stercoralis DAF-12 nuclear receptor activators, primary screen, cell-based, luminescence, HEK293, GRIP1 co-expression, lit1-tk-luc | actives 1% (n = 370,000) | activation, % at 6.8 µM | HEK293 ssDAF-12/GRIP1 lit1-tk-luc reporter; % of 3 µM dafachronic acid response | Nuclear hormone receptor DAF-12 (Strongyloides stercoralis);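 active means activation above the mean over all tested compounds plus 3 SD, cut at about 0.9% in these data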;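 further: 0% = DMSO-only wells and 100% = 3 µM delta7-dafachronic acid wells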
DAX1 inh-1 – DAX1 (NR0B1) inhibitors on StAR promoter, primary screen, cell-based, luminescence, SF-1 (NR5A1), full-length DAX-1; HEK293T StAR-luciferase reporter, SF-1/DAX-1 repression relief; inhibition, % at 6.8 µM; actives 1.1% (n = 370,000);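 active means inhibition above the mean over all tested compounds plus 3 SD, cut at about 3.6% in these data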;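 further: 0% = DAX-1 cells with DMSO and 100% = cells lacking DAX-1 with DMSO; higher inhibition means more luminescence from relief of DAX-1 repression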
hcDAF12 agonist – H. contortus DAF-12 nuclear receptor activators, primary screen, cell-based, luminescence, HEK293, lit1-tk-luc reporter; HEK293 hcDAF-12 lit1-tk-luc reporter; 0% DMSO, 100% Δ7-dafachronic acid; activation, % at 6.8 µM; actives 1.4% (n = 370,000); AID 652067, 2013;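 active means activation above the mean of all tested compounds plus 3 SD, cut at about 5.5% in these data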;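 further: 100% = response to 3 µM Δ7-dafachronic acid high control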
DAX1 inh-2 – DAX1 (NR0B1) inhibitors, primary screen, cell-based, HEK293, Gal4-DAX1, luciferase luminescence. Nuclear receptor subfamily 0 group B member 1 (Homo sapiens), P51843. HEK293 Gal4-DAX1 luciferase reporter. inhibition, % at 6.75 µM. actives 0.99% (n = 340,000);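 active means inhibition above the mean over all tested compounds plus 3 SD, cut at about 4.2% in these data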;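 further: 0% = DAX1-transfected cells with DMSO and 100% = empty-vector control cells with DMSO; inhibition shows as a rise in luminescence from relieved DAX1 repression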
Target sequence (P51843 207-470 limits assumed): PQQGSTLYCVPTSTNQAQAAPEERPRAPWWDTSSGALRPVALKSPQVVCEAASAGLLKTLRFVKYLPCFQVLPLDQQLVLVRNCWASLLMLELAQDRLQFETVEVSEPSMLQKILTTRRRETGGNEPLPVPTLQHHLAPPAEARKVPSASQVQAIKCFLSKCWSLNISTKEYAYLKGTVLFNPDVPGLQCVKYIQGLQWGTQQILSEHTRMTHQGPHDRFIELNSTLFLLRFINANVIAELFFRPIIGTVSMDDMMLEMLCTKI
SMARCA2 act – SMARCA2 (BRM) function activators, primary screen, cell-based, luminescence, high throughput | MG213 cells, MMTV-luciferase reporter, dexamethasone, overnight | activation, % at 9.1 µM | actives 1% (n = 370,000); in the data active means activation above about 7.8%;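 further: 0% = vehicle wells and 100% = reference activator wells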
hgDAF-12 ag – H. glycines DAF-12 receptor agonists, primary screen, cell-based, luminescence, HEK293, GAL4 fusion, UAS-luciferase; HEK293 GAL4-hgDAF12 UAS-luciferase reporter, agonist luminescence; normalized to butyrate control; AID 687014, 2013; actives 1.8% (n = 370,000); activation, % at 6.8 µM;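 active means activation above a cutoff set at the mean of all screened compounds plus 3 SD, cut at about 10% in these data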;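 further: 0% = DMSO wells and 100% = sodium butyrate wells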
LXR ag – LXR agonists, Gal4 luciferase reporter, confirmation, counter-screen for hcDAF-12 agonist project, cell-based, luminescence, HEK293, H. contortus campaign; activation, % at 6.8 µM; shares compounds with hcDAF12 agonist; HEK293 Gal4-LXR tk-luc reporter, 24 h; normalized: DMSO 0%, positive control 100%; 3,400 tested, under 10 active;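 active means mean percent activation of the reporter above a cutoff set as the average over tested compounds plus their standard deviation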
hcDAF12 conf – H. contortus DAF-12 receptor agonists, confirmation, cell-based, luminescence, HEK293, lit1-tk-luc, triplicate; HEK293 hcDAF-12 lit1-tk-luc reporter; % of Δ7-dafachronic acid response; activation, % at 6.8 µM; actives 61% (n = 3,400); shares compounds with hcDAF12 agonist;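 active means mean activation across triplicate tests above the threshold derived from the earlier primary screen, cut at about 5.5% in these data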;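 further: 0% = DMSO only wells and 100% = 3 µM Δ7-dafachronic acid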
Active calls of the source: *; · = no result given. In the library only some 4.8% were active in any assay of this set; here they are far more common.

SMILES	ssDAF-12 act	DAX1 inh-1	hcDAF12 agonist	DAX1 inh-2	SMARCA2 act	hgDAF-12 ag	LXR ag	hcDAF12 conf
Oc1ccc(C[C@H]2CNCCN2CCc2cc(C(F)(F)F)cc(C(F)(F)F)c2)cc1	-1.3	0.5	-1.0	-0.7	4.8	-1.9	·	·
O=C1c2cccc3cccc(c23)C(=O)N1CCc1ccccc1	2.1*	1.5	14.5*	1.5	3.5	8.4	0.7	9.4*
O=C(NCc1ccccn1)Nc1ccc(Cl)c(Cl)c1	-1.0	0.1	-1.1	0.2	4.5	2.6	·	·
Brc1ccc2oc3c(N4CCOCC4)ncnc3c2c1	-1.1	-0.2	1.3	2.9	4.5	-0.7	·	·
COc1ccccc1Cc1c(-c2ccc(F)cc2)nc2cc(C)c(Br)c(C)n12	1.1*	0.9	8.6*	·	1.3	7.5	0.1	6.7*
Cc1ccc(-n2c(C(C)C)nc3oc4ccccc4c(=O)c3c2=O)cc1	2.9*	2.1	11.9*	6.0*	2.0	11.8*	0.9	12.9*
Cc1ccccc1CN1CCCCC(NC(=O)c2ccccc2F)C1=O (stereo not given)	0.2	-2.2	-2.5	·	-2.5	-1.0	·	·
Cc1cc(C(=O)CSc2nc(N)cc(N)n2)c(C)n1C1CC1	-0.7	-0.7	1.4	0.6	2.0	2.6	·	·
O=C(O)c1cc(-c2c[nH]c3ccccc23)nc2cc3ccccc3cc12	1.6*	2.0	8.7*	·	3.3	6.3	0.1	9.0*
Nc1c2c(nc3ccccc13)CCCC2	-1.4	0.2	0.7	1.2	-3.9	0.1	·	·
CCOC(=O)C1(Cc2ccccc2C)CCCN(Cc2cc(OC)c(O)c(OC)c2)C1 (stereo not given)	-1.3	0.5	0.2	-1.6	-4.4	-1.6	·	·
CC(C)c1ccc2c(c1)[C@H]1OCC[C@H]1[C@@H](c1cccs1)N2	0.8	-2.7	13.8*	-1.9	-0.6	10.4	0.4	3.7
Cc1ccc2nc(-c3ccccn3)[nH]c2c1	0.5	1.9	8.7*	-1.7	2.9	9.7	1.2	5.2
CCCCOC(=O)/C=C\C(=O)NC(N)=O	-0.1	-0.1	2.4	4.0	-3.5	-1.6	·	·
Cc1ccc(C(=O)/C=C/Nc2ccccc2C(N)=O)o1	-0.2	2.6	9.3*	1.4	2.9	11.9*	1.0	4.6
CSc1ncccc1C(=O)Nc1cc(C)ccn1	-0.6	0.3	0.1	0.2	2.0	-0.6	·	·
COc1ccc(-n2c(SCC(=O)NCC3CCCO3)nc3c([nH]c4ccccc43)c2=O)cc1 (stereo not given)	0.1	0.2	7.3*	0.2	-2.5	2.9	-0.3	3.5
CC1CCCCN1C(=O)CSc1ccc(-c2ccc(F)cc2)nn1 (stereo not given)	-1.2	-0.2	0.1	-0.4	3.6	7.3	·	·
COc1ccc(CCNc2nc3ccccc3n3cnnc23)cc1OC	-0.9	0.1	-0.1	2.7	0.2	-2.0	·	·
COc1ccc(O)c(-c2cc(-c3ccccc3Cl)[nH]n2)c1	0.4	0.6	7.5*	2.5	0.5	7.0	0.4	4.3
CCN1CCN(C(=O)c2cc3c(=O)n4ccccc4nc3s2)CC1	-0.2	0.7	3.1	-0.5	7.2	0.0	·	·
Oc1ccccc1-c1cc(-c2ccc(F)cc2)n[nH]1	4.3*	2.6	18.6*	10.9*	3.2	21.8*	2.0	18.9*
COC(=O)c1cc(NC(=O)Nc2cc(OC)ccc2OC)cc(C(=O)OC)c1	0.2	-0.4	-0.1	0.7	-2.9	2.8	·	·
CCC(=O)NCCc1nc2cc(NC(=O)c3ccc(Cl)cc3)ccc2n1C	-0.9	1.1	3.1	-0.1	1.7	9.7	·	·
Clc1ccc(/C=C/c2nc3ccccc3[nH]2)c(Cl)c1	1.2*	3.1	11.7*	-3.5	0.3	8.7	1.6	17.5*
SMILES	ssDAF-12 act	DAX1 inh-1	hcDAF12 agonist	DAX1 inh-2	SMARCA2 act	hgDAF-12 ag	LXR ag	hcDAF12 conf
Cc1cccc(NC(=O)Nc2ccc(Br)cc2)n1	1.3*	0.0	7.6*	3.9	0.7	6.3	0.6	6.2*
COc1ccccc1NC(=O)/C=C\C(=O)O	0.1	-0.4	7.3*	-0.8	-1.0	0.1	-0.1	-0.4
Cc1ccc(C)c(S(=O)(=O)NC2CCS(=O)(=O)C2)c1 (stereo not given)	-1.0	-0.8	1.9	1.1	-0.5	0.3	·	·
CCOC(=O)c1cnn(-c2ncnc3sc4c(c23)CCC4)c1N	0.8	0.5	7.3*	0.3	-2.7	2.2	-0.2	4.3
COc1ccc(-c2cc(C(=O)N3CCCCCC3)no2)cc1	-0.3	2.0	7.6*	6.2*	2.0	9.1	1.2	4.3
O=C(NCN1CCN(c2ccccc2F)CC1)c1cccnc1	-1.2	-1.0	1.5	0.1	0.4	-0.1	·	·
Cc1ccc(Nc2nc(N)c3ccccc3n2)cc1Cl	3.6*	3.0	11.5*	0.4	1.2	11.5*	2.2	14.9*
CC(=O)c1ccccc1C(=O)N1CCC(n2nccc2NC(=O)C2CC2)CC1	-1.2	0.4	1.4	0.5	0.4	2.6	·	·
Cc1c(CCOC(=O)c2ccc(Cl)cc2Cl)sc[n+]1CC(=O)c1ccccc1	-0.6	-0.1	0.8	2.7	-0.5	4.2	·	·
COc1ccc(Cl)cc1/C=C/c1ccc2cccc(O)c2n1	0.3	-0.5	7.7*	-0.1	6.4	6.4	0.1	3.3
Cc1ncoc1C(=O)Nc1ccc2c(c1)OCCO2	-1.4	0.1	0.4	0.5	-3.8	-1.6	·	·
CC(C)[C@H](NC(=O)c1ccc(Cl)c([N+](=O)[O-])c1)C(=O)NCc1ccc(Cl)cc1Cl	-1.3	0.3	-1.9	0.5	-1.7	-1.0	·	·
COc1ccc(CN(C(=O)c2cc3ccccc3oc2=O)C2CCS(=O)(=O)C2)cc1OC (stereo not given)	0.5	1.1	10.1*	0.0	3.3	9.9	0.6	3.1
CC(=O)c1c(C)nc(Nc2nc3ccccc3s2)nc1C	1.6*	0.6	11.3*	·	4.5	8.7	1.6	13.1*
